# Test system: PPARg:RXRa (NR concentration 180 nM, RXRa partner concentration 90 nM)
# Assay: PBM binding z-score (relative to random genomic background probes); higher = stronger binding; sequences stand for … in GC…GCGATTGACAGCGTAGAATGAAGG
# In short: (§1)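 Random background probes are the reference for binding z-scores. These scores derive from regression-normalized fluorescence on custom Agilent 4×180K protein-binding microarrays incubated 1 h with ligand-free nuclear receptor dimers. Binding was detected with antibodies against each partner (one per run).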
row,Sequence,PBM binding z-score
1,ACAGACAGGTGAGTGAAGCTAACTCAGCTGGACG,0.546
2,ATCTCTAGGTAACAAAGTTCAGTGAATGCCGAAC,2.01
3,ACTATTAGTAGAGACGAGGGCAACCGATAGGTTG,1
4,GCAGACAGGTGAAACGCCGGTAACTCAGGGTGGC,0.303
5,ATCTCTAGGTAAGACTCAGTTCACTGAAGAACGC,0.313
6,CGTCCAAGGTCAATGCTATGTCAGTGAAAGCATT,3.66
7,CGTCCAAGGTCATAGGAGGTCAGTGAAGACAGAT,5.77
8,CGTCCAATGTCAGCAGGTCAGTGAAAGCGACGTG,0.115
9,CCTCCAAGGTCAGCAGGTCAGTGAAAGCGACGTG,4.14
10,TCTTGTAGATCAACAAGAGGTTAAGAAAGATCGA,0.437
11,GGAACGAGGGCATTCGTGTTGATAGCATGGCGAT,0.763
12,GCTAGCAGGCCATTTCGGTCACTCAATGACGGGC,0.224
13,TCTAGTTGGTCACGGAGGTCTCACACGACGGGTA,0.78
14,ATATGTAGGTTCGCTGGGGTCATTCAGACTAGGC,2.95
15,CCAGACAGGTGAAAGGTAACACAGTCTGGTACGC,5.85
16,CGAACTAGGTCAAGGACAATGAATCTCCGCACGC,7.83
17,CAAACTAGGTCAAACGTCAAAGTCGAGCCAACCA,10.8
18,CCTTCCGGGTCACTCCAGGTTATAGCATCGGAGT,4.22
19,ACTAGCAGGACAAGGGTCACTCAAGATTAGTCCG,6.63
20,ACTCCGAGGACAAAGGTCAGAGCTACGCCAGTGA,8.48

row,Sequence,PBM binding z-score
1,CCTAGTTGGTCAAGGGCACACACGCTATAGGTAC,1.51
2,ACTCGGAGGACAAAGGTTAGAGCTACGCCAGTGA,4.75
3,CCTAGCAGCCCAGGGTCACTCAAGCATTTCGCTT,0.0606
4,CGTCCAAGGTCATAGGAGGTCAGAGAAGACAGAT,6.35
5,CAAACTAGGTCATGAGGTCAAAGTCCGCTTCCCG,9.89
6,TCTGCTAGGTCAAAGATGGTCAGCTAATCTGCTA,3.32
7,TGAATGAGGCTATAAGATCAGGGAACGTTGCAAA,0.387
8,CCAACTAGGTCACGAAAGGTCAAAGTCGAATGAC,9.92
9,TAGCCTAGGTCATGGGCCAATATACCACGCGAAC,4.22
10,CCTACTGGGCCATCCAGAGGTCATTGATCATATG,2.72
11,ACAGACGGGTGAGTGAAGGTAACTCAGCTGGACG,0.424
12,CTCGAAAGCTCGGTTGAGGTGAGTATACGGATAA,-0.189
13,TTTAGCAGGCCAGAGGGTCACTCAAGAGGTACGG,2.08
14,CCTCGGAGGACCGAAGGTCAGAGCTGTCCGCTTT,-0.382
15,CGAACTAGGTAATCCAGGACAGTGAATACATTGA,1.56
16,GCGGCTAGGTCAACTGATGGTCAGCTAAAGCTCG,2.23
17,ATCTCTAGGTAACTAGTTCAGTGAAAGAGAGGAC,0.87
18,GCATATAGGTAATACAATGTGAAAGTCCGATTGT,1.29
19,CCTTACGGGTAAAGGTTATAGCACGGGTGGTACG,2.95
20,GGAACGAGGGCAAGTTGAGAGCAGAGTTTGATGG,0.945

# Test system: PPARg:RXRa 270nM:90nM, anti-RXR (NR concentration 270 nM, RXRa partner concentration 90 nM)
# Assay: as above
# In short: as §1
row,Sequence,PBM binding z-score
1,ACAGACAGGTGAGTGAAGCTAACTCAGCTGGACG,-0.404
2,ATCTCTAGGTAACAAAGTTCAGTGAATGCCGAAC,3.09
3,ACTATTAGTAGAGACGAGGGCAACCGATAGGTTG,1.21
4,GCAGACAGGTGAAACGCCGGTAACTCAGGGTGGC,-0.0478
5,ATCTCTAGGTAAGACTCAGTTCACTGAAGAACGC,0.623
6,CGTCCAAGGTCAATGCTATGTCAGTGAAAGCATT,4.41
7,CGTCCAAGGTCATAGGAGGTCAGTGAAGACAGAT,5.68
8,CGTCCAATGTCAGCAGGTCAGTGAAAGCGACGTG,0.0995
9,CCTCCAAGGTCAGCAGGTCAGTGAAAGCGACGTG,4.24
10,TCTTGTAGATCAACAAGAGGTTAAGAAAGATCGA,1.19
11,GGAACGAGGGCATTCGTGTTGATAGCATGGCGAT,0.768
12,GCTAGCAGGCCATTTCGGTCACTCAATGACGGGC,-0.461
13,TCTAGTTGGTCACGGAGGTCTCACACGACGGGTA,1.99
14,ATATGTAGGTTCGCTGGGGTCATTCAGACTAGGC,3.83
15,CCAGACAGGTGAAAGGTAACACAGTCTGGTACGC,6.13
16,CGAACTAGGTCAAGGACAATGAATCTCCGCACGC,6.69
17,CAAACTAGGTCAAACGTCAAAGTCGAGCCAACCA,9.01
18,CCTTCCGGGTCACTCCAGGTTATAGCATCGGAGT,4.36
19,ACTAGCAGGACAAGGGTCACTCAAGATTAGTCCG,6.93
20,ACTCCGAGGACAAAGGTCAGAGCTACGCCAGTGA,7.6

row,Sequence,PBM binding z-score
1,CCTAGTTGGTCAAGGGCACACACGCTATAGGTAC,1.57
2,ACTCGGAGGACAAAGGTTAGAGCTACGCCAGTGA,5.11
3,CCTAGCAGCCCAGGGTCACTCAAGCATTTCGCTT,0.885
4,CGTCCAAGGTCATAGGAGGTCAGAGAAGACAGAT,6.19
5,CAAACTAGGTCATGAGGTCAAAGTCCGCTTCCCG,8.16
6,TCTGCTAGGTCAAAGATGGTCAGCTAATCTGCTA,4.37
7,TGAATGAGGCTATAAGATCAGGGAACGTTGCAAA,0.203
8,CCAACTAGGTCACGAAAGGTCAAAGTCGAATGAC,8.01
9,TAGCCTAGGTCATGGGCCAATATACCACGCGAAC,3.93
10,CCTACTGGGCCATCCAGAGGTCATTGATCATATG,3.35
11,ACAGACGGGTGAGTGAAGGTAACTCAGCTGGACG,-0.249
12,CTCGAAAGCTCGGTTGAGGTGAGTATACGGATAA,-0.312
13,TTTAGCAGGCCAGAGGGTCACTCAAGAGGTACGG,2.99
14,CCTCGGAGGACCGAAGGTCAGAGCTGTCCGCTTT,1.16
15,CGAACTAGGTAATCCAGGACAGTGAATACATTGA,0.982
16,GCGGCTAGGTCAACTGATGGTCAGCTAAAGCTCG,2.36
17,ATCTCTAGGTAACTAGTTCAGTGAAAGAGAGGAC,0.974
18,GCATATAGGTAATACAATGTGAAAGTCCGATTGT,0.561
19,CCTTACGGGTAAAGGTTATAGCACGGGTGGTACG,4.67
20,GGAACGAGGGCAAGTTGAGAGCAGAGTTTGATGG,1.34

# — the supplement of paper PMC6555819
